# Source: the antibiotic and cytotoxicity screens of Wong et al. (2023)
# The whole screen tested about 39,000 compounds, of which about 1,500 (3.8%) were called active. The sample holds actives, similar compounds and a random draw of the others, so the mix is not that of the screen.
# Tested on: HSkMC (human skeletal muscle cells)
# Test: cytotoxicity call (relative viability < 0.9)
# Settings: 10 µM
row,Structure (SMILES),cytotoxicity call
1,Cc1noc(C)c1S(=O)(=O)Nc1ccc2c(c1)C(=O)N([C@H](C)CO)C[C@H](C)[C@@H](CN(C)C(=O)Nc1ccc(F)cc1)OCCCC[C@H](C)O2,inactive
2,Cc1ccc(S(=O)(=O)Nc2ccc3c(c2)CC(=O)N([C@@H](C)CO)C[C@@H](C)[C@@H](CN(C)Cc2ccc(Cl)c(Cl)c2)O3)cc1,active
3,O=C(C[C@@H]1C[C@@H]2c3cc(NC(=O)C4CCOCC4)ccc3O[C@@H]2[C@H](CO)O1)NCCN1CCCCC1,inactive
4,C[C@H]1CN([C@@H](C)CO)C(=O)c2cc(NS(=O)(=O)c3ccccc3)ccc2O[C@@H]1CN(C)Cc1ccc(-c2ccccc2)cc1,inactive
5,COc1cccc(C#Cc2cnc3c(c2)C(=O)N([C@H](C)CO)C[C@@H](C)[C@H](CN(C)C(=O)C2CCOCC2)O3)c1,inactive
6,CCS(=O)(=O)N1CC[C@]2(CC1)CN(CC1CCOCC1)[C@H](CO)c1c2c2ccc(cc2n1C)OC,inactive
7,COc1ccc(C#Cc2cnc3c(c2)C(=O)N([C@@H](C)CO)C[C@@H](C)[C@H](CN(C)C(=O)CN(C)C)O3)cc1,inactive
8,C[C@H](CO)N1C[C@H](C)[C@H](CN(C)S(C)(=O)=O)Oc2ccc(NC(=O)Nc3ccc(F)cc3)cc2CC1=O,inactive
9,COC(=O)[C@@]12OC[C@]34[C@H]([C@@H](O)[C@@H]1O)[C@@]1(C)CC(=O)C(=O)[C@H](C)[C@@H]1C[C@H]3OC(=O)[C@H](OC(=O)/C=C(\C)C(C)C)[C@@H]24,active
10,CCC1(O)C(=O)OCc2c1cc1n(c2=O)Cc2cc3c(CN(C)C)c(O)ccc3nc2-1.Cl (stereo not drawn),inactive
11,C[C@@H]1CCCCO[C@@H](CN(C)Cc2ccc3c(c2)OCO3)[C@@H](C)CN([C@@H](C)CO)C(=O)c2cc(NC(=O)Nc3ccc4c(c3)OCO4)ccc2O1,inactive
12,C[C@@H]1CN([C@@H](C)CO)S(=O)(=O)c2ccc(Br)cc2O[C@H]1CN(C)S(=O)(=O)c1ccccc1,inactive
13,Cc1noc(C)c1S(=O)(=O)Nc1ccc2c(c1)CC(=O)N([C@H](C)CO)C[C@H](C)[C@@H](CN(C)S(=O)(=O)c1cccs1)O2,inactive
14,O=C(/C=C/c1ccc(O)c(O)c1)O[C@]1(C(=O)O)C[C@@H](O)[C@H](O)[C@H](O)C1,inactive
15,CC1(C)CN(C(=O)Cn2nccn2)C[C@]1(C)O,inactive
16,C[C@@H]1CCCCO[C@H](CN(C)Cc2ccc(C(F)(F)F)cc2)[C@H](C)CN([C@H](C)CO)C(=O)c2cc(NC(=O)Nc3ccc(C(F)(F)F)cc3)ccc2O1,active
17,Nc1ccccc1C(=O)N1CCOCC1,inactive
18,C[C@H]1CN([C@@H](C)CO)C(=O)c2cc(NS(C)(=O)=O)ccc2O[C@@H]1CN(C)S(=O)(=O)c1ccc(Cl)cc1,inactive
19,COCCOC(=O)N1C(=O)[C@@]2(c3cc(C#Cc4ccc(OC)cc4)ccc31)[C@H](c1ccc(OCCO)cc1)N1[C@H](c3ccccc3)[C@H](c3ccccc3)OC(=O)[C@H]1[C@@H]2C(=O)NC[C@H](O)c1ccccc1,inactive
20,CN1CCN(C(=O)C[C@H]2CC[C@H](NC(=O)c3ccc4c(c3)OCO4)[C@H](CO)O2)CC1,inactive
21,Cn1ncc2c1CCCC2=O,inactive

row,Structure (SMILES),cytotoxicity call
1,C[C@@H]1CN([C@@H](C)CO)C(=O)c2cc(NS(=O)(=O)c3ccc(Cl)cc3)ccc2O[C@@H](C)CCCCO[C@H]1CN(C)C(=O)C1CCCCC1,inactive
2,C[C@@H]1CCCCO[C@@H](CN(C)Cc2ccccc2)[C@@H](C)CN([C@@H](C)CO)C(=O)c2cc(NC(=O)Nc3cccc4ccccc34)ccc2O1,inactive
3,COc1ccc(NC(=O)N(C)C[C@H]2OCCCC[C@H](C)Oc3ccc(NC(=O)Nc4ccc5c(c4)OCO5)cc3C(=O)N([C@@H](C)CO)C[C@@H]2C)cc1,inactive
4,COc1ccc(S(=O)(=O)N(C)C[C@H]2Oc3ccc(NC(=O)Cn4cnnn4)cc3CC(=O)N([C@@H](C)CO)C[C@@H]2C)cc1,inactive
5,CC(=CCC1=C(C)C(=O)c2ccccc2C1=O)CCCC(C)CCCC(C)CCCC(C)C (stereo not drawn),inactive
6,C[C@H](CO)N1C[C@H](C)[C@@H](CN(C)C(=O)NC2CCCCC2)Oc2c(NC(=O)Nc3ccc(C(F)(F)F)cc3)cccc2C1=O,inactive
7,CCC(=O)N1CCN(c2ccc(-n3c(=O)ccc4cnc5ccc(-c6cnc7ccccc7c6)cc5c43)cc2C(F)(F)F)CC1,active
8,O=C(NO)c1cccnc1,inactive
9,C[C@H](CO)N1C[C@H](C)[C@H](CN(C)S(=O)(=O)c2ccccc2)Oc2ccc(NS(=O)(=O)c3cn(C)cn3)cc2C1=O,inactive
10,Cn1cc(N2C[C@]3(COCCN(C(=O)C4CC4)C3)OCC2=O)cn1,inactive
11,CCCN1C(C)=C(C(=O)OC)[C@@H](c2cccc([N+](=O)[O-])c2)C(C(=O)ON2CCC(c3ccccc3)(c3ccccc3)CC2)=C1C,active
12,C[C@H](CO)N1C[C@H](C)[C@H](CN(C)C(=O)c2cnccn2)Oc2ncc(-c3cccc(C#N)c3)cc2C1=O,inactive
13,C[C@@H]1CN([C@@H](C)CO)C(=O)c2cc(NC(=O)Nc3ccc(C(F)(F)F)cc3)ccc2O[C@@H]1CN(C)S(=O)(=O)c1ccc(Cl)cc1,active
14,CC[C@H](C)[C@@H]([C@@H](CC(=O)N1CCC[C@H]1[C@H](OC)[C@@H](C)C(=O)N[C@@H](Cc1ccccc1)c1nccs1)OC)N(C)C(=O)[C@@H](NC(=O)[C@H](C(C)C)N(C)C)C(C)C,active
15,C[C@@H]1CN([C@H](C)CO)C(=O)Cc2cc(NS(=O)(=O)c3ccc(Cl)cc3)ccc2O[C@H]1CN(C)Cc1ccc(-c2ccccc2)cc1,active
16,CCCN(C)C[C@H]1OCCCC[C@H](C)Oc2ccc(NS(=O)(=O)c3cn(C)cn3)cc2C(=O)N([C@H](C)CO)C[C@H]1C,inactive
17,Cc1noc(C)c1NC(=O)Nc1ccc2c(c1)C(=O)N([C@@H](C)CO)C[C@H](C)[C@H](CN(C)S(=O)(=O)c1ccc(F)cc1)OCCCC[C@@H](C)O2,inactive
18,CC[C@@H]1COCCC(=O)N1,inactive
19,C[C@@H]1CN([C@@H](C)CO)C(=O)c2cc(NS(=O)(=O)c3ccccc3)ccc2O[C@@H]1CN(C)Cc1ccc(-c2ccccc2)cc1,active
20,CC1(C)[C@@H](OC(=O)CCC(=O)O)CC[C@]2(C)[C@H]3C(=O)C=C4[C@@H]5C[C@@](C)(C(=O)O)CC[C@]5(C)CC[C@@]4(C)[C@]3(C)CC[C@@H]12,inactive
21,C[C@H]1CN([C@@H](C)CO)C(=O)c2c(c3ccccc3n2C)-c2ccccc2CO[C@@H]1CN(C)Cc1ccccc1,inactive

row,Structure (SMILES),cytotoxicity call
1,C[C@H](CO)N1C[C@H](C)[C@@H](CN(C)Cc2ccc(Oc3ccccc3)cc2)Oc2ccc(NC(=O)C3CCCCC3)cc2CC1=O,inactive
2,Cc1noc(C)c1NC(=O)N(C)C[C@H]1OCCCC[C@@H](C)Oc2ccc(NS(=O)(=O)c3ccccc3)cc2C(=O)N([C@H](C)CO)C[C@H]1C,inactive
3,O=C(O)Cc1cccc(OCCCN(Cc2cccc(C(F)(F)F)c2Cl)CC(c2ccccc2)c2ccccc2)c1,inactive
4,C[C@@H]1CN([C@H](C)CO)C(=O)c2cc(NS(=O)(=O)c3cn(C)cn3)ccc2O[C@H]1CN(C)Cc1ccc2c(c1)OCO2,inactive
5,COc1ccc(S(=O)(=O)Nc2ccc3c(c2)C(=O)N([C@H](C)CO)C[C@H](C)[C@H](CN(C)Cc2ccc(C(F)(F)F)cc2)OCCCC[C@@H](C)O3)cc1,inactive
6,C[C@H](CO)N1C[C@H](C)[C@H](CN(C)Cc2ccc(Cl)c(Cl)c2)Oc2ccc(NC(=O)Nc3ccc4c(c3)OCO4)cc2C1=O,inactive
7,CCCCc1oc2ccccc2c1C(=O)c1cc(I)c(OCCN(CC)CC)c(I)c1.Cl,inactive
8,COc1ccc(S(=O)(=O)Nc2ccc3c(c2)CC(=O)N([C@@H](C)CO)C[C@@H](C)[C@@H](CN(C)Cc2ccc(Oc4ccccc4)cc2)O3)cc1,inactive
9,C[C@H]1CCCCO[C@H](CN(C)Cc2ccc(C(F)(F)F)cc2)[C@@H](C)CN([C@@H](C)CO)C(=O)c2cc(NC(=O)Nc3ccccc3)ccc2O1,active
10,CNC(=O)C(=O)Nc1cc(Cl)ccc1C#N,inactive
11,O=C(CCCCC(=O)N/N=C/c1cc[n+]([O-])cc1)NO,inactive
12,C[C@H](CO)N1C[C@H](C)[C@@H](CN(C)Cc2ccc(C(F)(F)F)cc2)OCCCC[C@H](C)Oc2ccc(NC(=O)Nc3ccccc3)cc2C1=O,inactive
13,C=CCC[C@H](Cc1ccc(F)cc1)C(=O)O[C@@H](CNC(=O)[C@@H](CC=C)CC(=O)N[C@@H](CO)Cc1ccccc1)c1ccccc1,inactive
14,C[C@@H]1CN([C@H](C)CO)C(=O)c2cc(NC(=O)Cc3cn(C)c4ccccc34)ccc2O[C@H]1CN(C)Cc1ccc(-c2ccccc2)cc1,inactive
15,C[C@@H]1CCCCO[C@@H](CN(C)Cc2ccc(C(F)(F)F)cc2)[C@H](C)CN([C@@H](C)CO)C(=O)c2cc(NC(=O)Nc3ccc(C(F)(F)F)cc3)ccc2O1,active
16,O=C1N(Cc2ccccc2)Cc2ccccc2[C@H]2OC(c3ccc(OCCCO)cc3)=N[C@@]12CCS(=O)(=O)c1ccccc1,inactive
17,C[C@@H]1CN([C@H](C)CO)C(=O)Cc2cc(NC(=O)CCC(F)(F)F)ccc2O[C@H]1CN(C)Cc1ccc(Oc2ccccc2)cc1,inactive
18,C[C@@H]1CN([C@H](C)CO)C(=O)c2cc(NC(=O)Nc3ccc(F)cc3)ccc2O[C@@H]1CN(C)Cc1ccc(Cl)c(Cl)c1,inactive
19,C[C@H](CO)N1C[C@H](C)[C@@H](CN(C)Cc2ccccc2C(F)(F)F)OCc2ccccc2-c2ccccc2C1=O,inactive
20,C[C@H](CO)N1C[C@H](C)[C@H](CN(C)S(C)(=O)=O)Oc2ccc(NC(=O)CCN3CCOCC3)cc2C1=O,inactive
21,CC(C)NC(=O)Nc1ccc2c(c1)C(=O)N([C@@H](C)CO)C[C@@H](C)[C@@H](CN(C)C(=O)NC1CCCCC1)O2,inactive
